# According to PubChem BioAssay (EPA / NIEHS):
# Values joined by “and” are separate entries in the source; they are usually repeats but may differ in a detail not shown here. Equal values may be shown once. Records with an inconclusive call do not appear. More than one record can exist for a structure, and the calls need not agree. Active and inactive are the calls of the source. How the source made its calls: active means hit-call score of the fitted dose curve at least 0.9, where 1 is the maximum; inconclusive means response in the unintended direction; inactive means score below 0.9.
# Tests used:
# [1] = molecular target: Glucocorticoid receptor (Homo sapiens) (UniProt P04150); assay: NVS_NR_hGR: NovaScreen (NVS) Nuclear Receptor Binding Assay for human Glucocorticoid Receptor (GR) (AID 2283363);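 on AC50: activity is loss of specific radioligand binding signal relative to DMSO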
# Summary of the method: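 Compounds first tested in duplicate at 25 uM, actives followed up in concentration series. Binding to extracted GR protein measured as competitive radioligand displacement, filter scintillation read 16 h post-dosing, normalised to DMSO.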
# [2] = molecular target: Peroxisome proliferator-activated receptor gamma (Homo sapiens) (UniProt P37231); assay: NVS_NR_hPPARg: NovaScreen (NVS) Nuclear Receptor Binding Assay for human Peroxisome Proliferator-activated Receptor gamma (PPARg) (AID 2283370)
# Summary of the method: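 Cell-free binding to extracted PPARg protein, read by fluorescence polarization 2 h after dosing; loss of signal relative to DMSO baseline marks displacement. Primary screen in duplicate at 25 uM, actives retested in concentration series.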
# [3] = molecular target: human Thyroid Receptor Alpha (TRa), THRA (gene 7067) (UniProt P10827); assay: NVS_NR_hTRa_Antagonist: NovaScreen (NVS) Nuclear Receptor Binding Assay for human Thyroid Receptor Alpha Antagonism (TRa) (AID 2283362);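 further: activity is loss of signal relative to DMSO baseline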
# Summary of the method: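 Cell-free binding assay on extracted receptor protein, read 1 h after chemical dosing by AlphaLISA chemiluminescence; loss of signal relative to DMSO baseline marks antagonism. Primary screen ran in duplicate at 25 uM, with concentration series for actives.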
# [4] = molecular target: Nuclear receptor subfamily 1 group I member 2 (Homo sapiens) (UniProt O75469); assay: NVS_NR_hPXR: NovaScreen (NVS) Nuclear Receptor Binding Assay for human Pregnane X Receptor (PXR) (AID 2283365);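 further: a drop in FRET signal versus DMSO baseline means the compound binds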
# Summary of the method: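 Cell-free binding assay with extracted human PXR protein, read by TR-FRET 2 h after dosing; loss of signal relative to DMSO baseline indicates binding. Primary screen at 25 uM in duplicate, actives retested in concentration series.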
# [5] = molecular target: guinea pig Sigma Receptor, Non-selective Binding, SIGMAR1 (gene 100135589) (UniProt Q60492); assay: NVS_OR_gSIGMA_NonSelective: NovaScreen (NVS) Nuclear Receptor Binding Assay for guinea pig Sigma Receptor, Non-selective Binding (AID 2283367)
# Summary of the method: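 Guinea pig brain membrane sigma sites were labelled with a radioligand, and bound radioactivity was counted after filtration 1 h post-dose. Compounds were screened at 25 uM in duplicate, then retested as concentration series when active.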
# [6] = system: rat Norepinephrine Transporter (NET), gene 83511; assay: NVS_TR_rNET: NovaScreen (NVS) Transporter Assay for rat Norepinephrine Transporter (NET) (AID 2283373)
# Summary of the method: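 Competitive radioligand displacement at the rat NET using forebrain membrane preparations, 1 h incubation, filter-based scintillation readout. Primary testing in duplicate at a single 25 uM concentration; confirmed actives retested across concentrations.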
# [7] = molecular target: rat Androgen Receptor (AR), Ar (gene 24208) (UniProt P15207); assay: NVS_NR_rAR: NovaScreen (NVS) Nuclear Receptor Binding Assay for rat Androgen Receptor (AR) (AID 2283366)
# Summary of the method: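 Actives from a duplicate single-concentration (25 uM) primary run went on to concentration series. Displacement of radioligand was counted by filtration and scintillation, 18 h post-dose, using prostate extracts from testosterone-pretreated rats, with DMSO as baseline.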
# [8] = molecular target: Retinoic acid receptor alpha (Homo sapiens) (UniProt P10276); assay: NVS_NR_hRARa_Agonist: NovaScreen (NVS) Nuclear Receptor Binding Assay for human Retinoic Acid Alpha Receptor Agonism (RAR) (AID 2283361)
# Summary of the method: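 Agonist-mode TR-FRET binding format using extracted protein, measured at 2 h post-dosing. Initial duplicate single-point screen at 25 uM preceded concentration series for actives; activity was normalized to DMSO baseline.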
# [9] = molecular target: human Serotonin Transporter (SERT), SLC6A4 (gene 6532) (UniProt P31645); assay: NVS_TR_hSERT: NovaScreen (NVS) Transporter Assay for human Serotonin Transporter (SERT) (AID 2283372)
# Summary of the method: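 Human platelet membrane preparation; displacement of radioligand from serotonin transporter measured after 1 h by filtration and scintillation counting. Single 25 uM duplicate screen, then concentration series for actives, with DMSO as negative baseline.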
# [10] = molecular target: human Adenosine Transporter (Adot), SLC29A1 (gene 2030) (UniProt Q99808); assay: NVS_TR_hAdoT: NovaScreen (NVS) Transporter Assay for human Adenosine Transporter (Adot) (AID 2283368)
# Summary of the method: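 Binding displacement on U937 extracted protein, read 1 h post-dose by filtration and scintillation counting. Primary duplicate test at 25 uM, then singleton concentration series with 50 uM top; DMSO baseline.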
# human Serotonin Transporter (SERT), SLC6A4 (gene 6532), sequence (P31645 whole entry, looked up): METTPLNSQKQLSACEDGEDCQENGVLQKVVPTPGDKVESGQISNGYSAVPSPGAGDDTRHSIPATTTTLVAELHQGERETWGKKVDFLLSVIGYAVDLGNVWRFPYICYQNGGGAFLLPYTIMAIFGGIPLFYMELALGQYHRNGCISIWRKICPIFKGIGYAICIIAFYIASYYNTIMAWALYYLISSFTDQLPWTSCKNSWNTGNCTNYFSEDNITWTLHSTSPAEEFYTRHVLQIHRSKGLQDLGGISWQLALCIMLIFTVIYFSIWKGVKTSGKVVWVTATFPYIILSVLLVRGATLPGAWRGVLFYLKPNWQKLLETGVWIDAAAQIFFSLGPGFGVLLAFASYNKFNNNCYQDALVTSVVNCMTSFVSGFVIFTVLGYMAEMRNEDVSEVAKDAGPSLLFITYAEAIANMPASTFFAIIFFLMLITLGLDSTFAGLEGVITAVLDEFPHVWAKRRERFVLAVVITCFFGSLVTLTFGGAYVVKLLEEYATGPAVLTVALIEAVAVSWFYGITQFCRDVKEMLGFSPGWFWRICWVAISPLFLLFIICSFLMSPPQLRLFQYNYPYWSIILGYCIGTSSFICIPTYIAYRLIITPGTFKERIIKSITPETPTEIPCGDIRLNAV
# rat Androgen Receptor (AR), Ar (gene 24208), sequence (P15207 whole entry, looked up): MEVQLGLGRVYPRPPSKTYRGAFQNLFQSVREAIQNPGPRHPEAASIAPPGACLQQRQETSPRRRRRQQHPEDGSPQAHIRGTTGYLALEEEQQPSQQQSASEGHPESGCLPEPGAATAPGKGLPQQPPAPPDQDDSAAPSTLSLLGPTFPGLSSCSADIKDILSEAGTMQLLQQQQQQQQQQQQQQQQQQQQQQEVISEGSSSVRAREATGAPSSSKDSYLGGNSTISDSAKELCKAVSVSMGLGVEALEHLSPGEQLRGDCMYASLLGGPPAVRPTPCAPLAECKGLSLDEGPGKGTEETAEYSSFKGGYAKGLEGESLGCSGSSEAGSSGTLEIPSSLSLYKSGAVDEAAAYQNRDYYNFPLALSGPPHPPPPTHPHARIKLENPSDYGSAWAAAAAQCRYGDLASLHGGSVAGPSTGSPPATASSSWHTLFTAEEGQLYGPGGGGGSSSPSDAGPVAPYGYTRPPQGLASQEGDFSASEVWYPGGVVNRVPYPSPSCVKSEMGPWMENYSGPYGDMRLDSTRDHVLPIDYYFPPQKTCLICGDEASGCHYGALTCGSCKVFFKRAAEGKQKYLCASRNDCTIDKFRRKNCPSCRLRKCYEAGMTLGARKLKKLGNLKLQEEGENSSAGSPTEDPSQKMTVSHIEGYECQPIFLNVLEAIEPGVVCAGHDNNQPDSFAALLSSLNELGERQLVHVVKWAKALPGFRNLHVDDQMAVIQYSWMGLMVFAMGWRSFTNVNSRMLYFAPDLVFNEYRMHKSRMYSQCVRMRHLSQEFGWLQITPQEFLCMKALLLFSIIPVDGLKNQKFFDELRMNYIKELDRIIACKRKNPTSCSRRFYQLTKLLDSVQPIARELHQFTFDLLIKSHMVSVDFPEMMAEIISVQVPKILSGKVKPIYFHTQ
# Peroxisome proliferator-activated receptor gamma (Homo sapiens), sequence (P37231 whole entry, looked up): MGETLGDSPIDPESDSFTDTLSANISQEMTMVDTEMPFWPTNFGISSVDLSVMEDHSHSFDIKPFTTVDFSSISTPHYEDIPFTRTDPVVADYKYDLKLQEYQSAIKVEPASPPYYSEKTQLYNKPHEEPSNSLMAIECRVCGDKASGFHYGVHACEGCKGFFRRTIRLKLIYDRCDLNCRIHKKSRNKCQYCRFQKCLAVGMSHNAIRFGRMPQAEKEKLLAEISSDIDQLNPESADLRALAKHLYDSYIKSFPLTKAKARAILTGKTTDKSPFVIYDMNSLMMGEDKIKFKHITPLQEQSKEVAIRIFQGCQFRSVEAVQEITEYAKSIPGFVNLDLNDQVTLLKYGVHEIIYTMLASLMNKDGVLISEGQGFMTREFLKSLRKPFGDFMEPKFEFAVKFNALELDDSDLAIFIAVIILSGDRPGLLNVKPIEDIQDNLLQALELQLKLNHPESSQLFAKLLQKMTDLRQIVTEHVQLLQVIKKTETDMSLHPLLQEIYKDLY
# Retinoic acid receptor alpha (Homo sapiens), sequence (P10276 whole entry, looked up): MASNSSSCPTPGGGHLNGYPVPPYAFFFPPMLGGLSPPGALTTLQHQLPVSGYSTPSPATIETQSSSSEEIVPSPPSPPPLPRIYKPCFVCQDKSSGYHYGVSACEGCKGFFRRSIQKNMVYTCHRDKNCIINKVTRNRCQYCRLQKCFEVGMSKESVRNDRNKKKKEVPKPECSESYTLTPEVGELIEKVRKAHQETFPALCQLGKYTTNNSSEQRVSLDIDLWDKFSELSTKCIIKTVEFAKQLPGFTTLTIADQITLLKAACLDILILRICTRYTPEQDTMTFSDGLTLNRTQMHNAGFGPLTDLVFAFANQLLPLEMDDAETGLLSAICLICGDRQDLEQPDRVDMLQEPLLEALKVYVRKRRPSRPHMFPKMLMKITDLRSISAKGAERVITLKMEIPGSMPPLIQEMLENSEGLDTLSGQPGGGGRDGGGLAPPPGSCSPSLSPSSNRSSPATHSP
# Nuclear receptor subfamily 1 group I member 2 (Homo sapiens), sequence (O75469 whole entry, looked up): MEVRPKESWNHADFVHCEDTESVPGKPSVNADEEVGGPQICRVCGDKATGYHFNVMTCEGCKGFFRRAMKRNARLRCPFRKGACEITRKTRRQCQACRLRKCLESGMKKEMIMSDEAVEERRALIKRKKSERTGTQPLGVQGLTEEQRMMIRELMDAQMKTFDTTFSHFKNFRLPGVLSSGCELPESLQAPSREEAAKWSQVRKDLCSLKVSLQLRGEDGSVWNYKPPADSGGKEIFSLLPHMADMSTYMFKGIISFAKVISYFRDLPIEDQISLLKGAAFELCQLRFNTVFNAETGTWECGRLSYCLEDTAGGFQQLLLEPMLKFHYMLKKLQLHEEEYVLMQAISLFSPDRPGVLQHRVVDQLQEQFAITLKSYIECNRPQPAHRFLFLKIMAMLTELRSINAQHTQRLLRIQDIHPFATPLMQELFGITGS
# Glucocorticoid receptor (Homo sapiens), sequence (P04150 whole entry, looked up): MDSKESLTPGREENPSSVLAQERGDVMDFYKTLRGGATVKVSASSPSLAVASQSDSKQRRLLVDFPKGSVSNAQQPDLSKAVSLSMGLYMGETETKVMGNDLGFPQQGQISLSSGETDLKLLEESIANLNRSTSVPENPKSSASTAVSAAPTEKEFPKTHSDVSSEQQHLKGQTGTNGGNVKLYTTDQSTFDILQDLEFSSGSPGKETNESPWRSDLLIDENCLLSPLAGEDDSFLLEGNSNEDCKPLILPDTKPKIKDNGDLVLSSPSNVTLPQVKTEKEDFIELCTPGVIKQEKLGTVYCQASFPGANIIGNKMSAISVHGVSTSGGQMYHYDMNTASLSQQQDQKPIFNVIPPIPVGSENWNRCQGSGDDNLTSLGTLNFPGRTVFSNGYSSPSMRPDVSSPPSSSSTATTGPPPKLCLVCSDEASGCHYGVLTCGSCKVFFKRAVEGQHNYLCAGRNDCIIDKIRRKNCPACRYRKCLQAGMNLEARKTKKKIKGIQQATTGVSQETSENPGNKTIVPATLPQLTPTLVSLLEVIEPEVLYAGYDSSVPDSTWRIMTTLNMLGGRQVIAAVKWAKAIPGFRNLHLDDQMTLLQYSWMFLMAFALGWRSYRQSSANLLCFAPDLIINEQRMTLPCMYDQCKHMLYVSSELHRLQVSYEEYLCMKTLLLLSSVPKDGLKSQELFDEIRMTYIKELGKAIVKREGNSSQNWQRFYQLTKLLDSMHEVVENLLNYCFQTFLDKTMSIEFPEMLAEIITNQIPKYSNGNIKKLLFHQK
# human Thyroid Receptor Alpha (TRa), THRA (gene 7067), sequence (P10827 whole entry, looked up): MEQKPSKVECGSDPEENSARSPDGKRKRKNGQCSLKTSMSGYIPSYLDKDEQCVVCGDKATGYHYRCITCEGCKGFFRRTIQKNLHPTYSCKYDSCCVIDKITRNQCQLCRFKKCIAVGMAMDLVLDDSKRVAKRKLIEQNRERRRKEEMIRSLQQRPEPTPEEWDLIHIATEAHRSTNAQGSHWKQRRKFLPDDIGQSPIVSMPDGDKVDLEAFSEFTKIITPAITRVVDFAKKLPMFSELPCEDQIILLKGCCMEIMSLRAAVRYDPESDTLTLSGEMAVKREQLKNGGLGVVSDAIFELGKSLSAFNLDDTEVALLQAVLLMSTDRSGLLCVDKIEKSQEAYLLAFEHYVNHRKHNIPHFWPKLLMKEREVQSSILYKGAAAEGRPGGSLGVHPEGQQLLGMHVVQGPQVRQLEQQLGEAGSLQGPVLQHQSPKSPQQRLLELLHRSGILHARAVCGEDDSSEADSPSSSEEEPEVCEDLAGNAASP
# guinea pig Sigma Receptor, Non-selective Binding, SIGMAR1 (gene 100135589), sequence (Q60492 whole entry, looked up): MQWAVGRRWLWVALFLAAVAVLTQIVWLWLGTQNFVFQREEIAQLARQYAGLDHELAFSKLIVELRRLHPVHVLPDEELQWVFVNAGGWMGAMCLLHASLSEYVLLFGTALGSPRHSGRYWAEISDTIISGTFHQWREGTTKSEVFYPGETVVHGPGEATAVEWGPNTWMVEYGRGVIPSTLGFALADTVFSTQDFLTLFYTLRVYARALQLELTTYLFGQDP
# human Adenosine Transporter (Adot), SLC29A1 (gene 2030), sequence (Q99808 whole entry, looked up): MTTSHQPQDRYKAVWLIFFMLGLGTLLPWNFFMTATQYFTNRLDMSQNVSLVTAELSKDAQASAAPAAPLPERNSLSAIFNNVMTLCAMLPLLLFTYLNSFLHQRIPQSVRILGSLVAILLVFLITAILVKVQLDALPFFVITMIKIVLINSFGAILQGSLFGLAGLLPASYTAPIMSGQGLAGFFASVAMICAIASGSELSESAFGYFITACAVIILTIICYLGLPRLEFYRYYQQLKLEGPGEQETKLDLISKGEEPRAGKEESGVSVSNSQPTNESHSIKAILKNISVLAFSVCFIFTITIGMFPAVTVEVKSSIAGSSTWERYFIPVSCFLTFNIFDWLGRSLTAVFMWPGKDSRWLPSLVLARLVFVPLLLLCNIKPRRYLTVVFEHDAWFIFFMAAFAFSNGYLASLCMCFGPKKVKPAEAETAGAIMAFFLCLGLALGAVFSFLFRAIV
structure (smiles),measurement,setting,value
CCCCC(CC)COP(=O)(OCC(CC)CCCC)OCC(CC)CCCC (stereo not given),outcome,[1],inactive
same,outcome,[2],inactive
S=c1[nH]c2ccccc2s1,outcome,[1],inactive
same,outcome,[2],inactive
CCCCOC(=O)CCCCC(=O)OCCCC,outcome,[1],inactive
O=C(O)c1[nH]n(-c2ccc(S(=O)(=O)O)cc2)c(=O)c1N=Nc1ccc(S(=O)(=O)O)cc1,outcome,[3],inactive
O=Cc1ccccc1C=O,AC50,[1],6.78 µM (active)
CSc1ccc(Oc2ccc(S(N)(=O)=O)cc2CN(C)C)cc1C,outcome,[4],inactive
same,AC50,[5],12.8 µM (active)
same,AC50,[6],25 µM (active)
Cc1c(C)c2c(c(C)c1O)CCC(C)(COc1ccc(CC3SC(=O)NC3=O)cc1)O2 (stereo not given),outcome,[7],inactive
same,AC50,[5],35 µM (active)
CC(=O)[C@@]1(O)CC[C@H]2[C@@H]3CCC4=CC(=O)CC[C@]4(C)[C@H]3CC[C@@]21C,outcome,[8],inactive
same,outcome,[4],inactive
Cc1cc(Cc2ccc(N)c(C)c2)ccc1N,outcome,[3],inactive
same,outcome,[1],inactive
same,outcome,[6],inactive
CC(=O)CC(c1ccccc1)c1c(O)c2ccccc2oc1=O (stereo not given),outcome,[4],inactive
CCCCCCCCCCCCCCOS(=O)(=O)O,AC50,[1],2.14 µM (active)
same,AC50,[4],7.25 µM (active)
same,AC50,[2],1.78 µM (active)
O=C1NC(=O)C(c2ccccc2)(c2ccccc2)N1,outcome,[3],inactive
same,outcome,[4],inactive
O=C1OC(c2ccc(O)cc2)(c2ccc(O)cc2)c2ccccc21,AC50,[7],6.69 µM (active)
CC(C)OC(=O)C(C)(C)Oc1ccc(C(=O)c2ccc(Cl)cc2)cc1,AC50,[4],41.2 µM (active)
CN(C)C(=O)NC1(c2ccccc2)CCN(CC[C@@]2(c3ccc(F)c(F)c3)CN(C(=O)c3ccccc3)CCO2)CC1,outcome,[4],inactive
same,outcome,[2],inactive
COc1ccc(C(=O)Nc2nc3ccccc3c(NCc3ccccc3)c2C#N)cc1,outcome,[4],inactive
CC(=O)O[C@]1(C(C)=O)CC[C@H]2[C@@H]3C=C(Cl)C4=CC(=O)[C@@H]5C[C@@H]5[C@]4(C)[C@H]3CC[C@@]21C,outcome,[4],inactive
CCCCc1nc2cccnc2n1Cc1ccc(-c2ccccc2-c2nnn[nH]2)cc1,outcome,[1],inactive
same,AC50,[2],4.96 µM (active)
CCN(CC)CCOc1ccc(C(=C(Cl)c2ccccc2)c2ccccc2)cc1,AC50,[8],25.9 µM (active) and 21 µM (active)
same,outcome,[8],inactive
same,AC50,[3],14.9 µM (active) and 12.2 µM (active) and 16.3 µM (active)
same,AC50,[4],3.15 µM (active) and 3.46 µM (active) and 3.72 µM (active)
same,AC50,[7],2.68 µM (active) [middle of 4 runs]
same,AC50,[5],2.13 µM (active)
same,AC50,[6],10.2 µM (active)
O=C1c2c(O)cccc2Cc2cccc(O)c21,outcome,[4],inactive
CC(C)(C)c1ccccc1,outcome,[4],inactive
CC(C)NCC(O)c1ccc(O)c(O)c1 (stereo not given),outcome,[3],inactive
same,AC50,[2],9.71 µM (active)
Cc1ccc(-c2cc(C(F)(F)F)nn2-c2ccc(S(N)(=O)=O)cc2)cc1,outcome,[7],inactive
COc1ccc(OC(F)(F)F)cc1CN[C@H]1CCCN[C@H]1c1ccccc1,AC50,[4],7.41 µM (active)
same,AC50,[5],15.8 µM (active)
same,AC50,[9],12.5 µM (active)
same,AC50,[6],8.18 µM (active)
CCCCCCCCCC[N+](C)(C)[O-],AC50,[5],3.09 µM (active)
Oc1ccccc1O,AC50,[2],0.00229 µM (active)
C/C=C/C=C/C(=O)O,outcome,[2],inactive
same,outcome,[9],inactive
CCCCC(CC)CO (stereo not given),AC50,[2],0.00905 µM (active)
C=CCc1ccc(OC)c(OC)c1,outcome,[2],inactive
CC(C)(O)c1ccc(CNC(=O)c2cccnc2Oc2ccc(F)cc2)cc1,AC50,[10],34.7 µM (active)
NC1CCCCC1,outcome,[2],inactive
CCCCCCC(CCCCCCCCCCC(=O)OCC(COC(C)=O)OC(C)=O)OC(C)=O (stereo not given),outcome,[2],inactive
CCC(C)N(C)C(=O)c1cc2ccccc2c(-c2ccccc2Cl)n1 (stereo not given),AC50,[5],6.44 µM (active)
same,AC50,[2],5.15 µM (active)
COC(=O)[C@H]1[C@H]2C[C@@H]3c4[nH]c5cc(OC)ccc5c4CCN3C[C@H]2C[C@@H](OC(=O)c2cc(OC)c(OC)c(OC)c2)[C@@H]1OC,AC50,[10],6.6 µM (active)
CO[C@@H]1COCC[C@@H]1N[C@@H]1CC[C@@](C(=O)N2CCc3ncc(C(F)(F)F)cc3C2)(C(C)C)C1,AC50,[5],1.94 µM (active)
same,AC50,[2],15.8 µM (active)
CC(N)=O,AC50,[2],4.98 µM (active)
CN(C)C(=O)NC1(c2ccccc2)CCN(CCC[C@]2(c3ccc(Cl)c(Cl)c3)CCCN(C(=O)c3ccccc3)C2)CC1,AC50,[6],3.55 µM (active)
Cc1cc(SC2=C(O)C[C@@](CCc3ccc(N)cc3)(C(C)C)OC2=O)c(C(C)(C)C)cc1CO,outcome,[5],inactive
NC(=Nc1ccccc1)Nc1ccccc1,AC50,[5],0.646 µM (active)
same,outcome,[6],inactive
CCc1nc(N)nc(N)c1-c1ccc(Cl)cc1,AC50,[5],2.45 µM (active)
same,outcome,[2],inactive
same,AC50,[6],6.82 µM (active)
O=C(O)CC(O)(CC(=O)O)C(=O)O,outcome,[2],inactive
O=C1O[C@H]([C@H](O)CO)C(O)=C1O,outcome,[2],inactive
O=C(NS(=O)(=O)/C=C/c1cccs1)c1ccc(F)cc1Br,AC50,[2],40.7 µM (active)
OCC(O)CO,AC50,[2],0.00229 µM (active)
O=C(N[C@@H](c1ccccc1)[C@@H]1CCCCN1)c1cccc(C(F)(F)F)c1Cl,AC50,[9],9.57 µM (active)
Cn1cnc2c1c(=O)[nH]c(=O)n2C,outcome,[5],inactive
same,outcome,[2],inactive
CN(C)CCCN1c2ccccc2Sc2ccc(Cl)cc21,AC50,[5],2.11 µM (active)
same,AC50,[6],0.0781 µM (active)
CCOCCOCCO,outcome,[2],inactive
Oc1ccc(O)cc1,outcome,[2],inactive
